Results as given in PubChem BioAssay AID2315 (National Center for Advancing Translational Sciences (NCATS), 2010).
“And” between values parts separate entries of the source, which are not always exact repeats. Identical values can stand only once. Among all 290,000 compounds or so, about 27,000 (9.3%) were called active. The sample as a whole holds a higher share of actives than the screen did. Values without a mark were called inactive. Rule as the data show it: active = inhibition mostly above about 28% (no sharp cut-off); inactive = mostly below about 43%.

Assay: A qHTS for Small Molecule Inhibitors of Shiga Toxin; also: 0% is about no effect
Conditions: Vero cells, Shiga toxin protein synthesis inhibition reporter; at 38.7 µM, active compounds read high

Row | Compound | inhibition
1 | CC(=O)Nc1ccc(C(=O)N(C2=NC(C)CS2)c2ccc(Cl)cc2)cc1 (stereo not drawn) | 32.9%
2 | Cc1cccc(CN2CCC(CNC(=O)Nc3ccc(F)c(Cl)c3)CC2)c1 | -4.78%
3 | COc1cccc(OCCCN2CCCCCC2)c1 | 11.6%
4 | Cn1c(=O)n(C)c2cc(S(=O)(=O)Nc3ccc(F)cc3)ccc21 | 0.488%
5 | Cc1csc(NC(=O)NC2(C(F)(F)F)Oc3ccccc3O2)n1 | 24.4%
6 | Cc1ccc(-n2nc3cc(C)c(NC(=O)c4cccnc4)cc3n2)cc1 | 49% (active)
7 | C=CCn1c(CCNC(=O)c2cccs2)n[nH]c1=S | 2.22%
8 | COc1ccc(Nc2oc(-c3ccccc3Cl)nc2C#N)cc1 | 20.6%
9 | O=C(CCN1C(=O)[C@@H]2Cc3ccccc3CN2C1=O)NCc1ccccc1 | -1.35%
10 | Cc1cccc(S(=O)(=O)CC(=O)Nc2nc(-c3ccccc3)cs2)c1 | -3.62%
11 | Cc1nc(-c2ccccc2)sc1-c1nnc(C2CC2)o1 | 87.2% (active)
12 | Cc1cccc(C2c3[nH]c4ccccc4c3CCN2C(=O)c2cc(-c3cccn3C)n[nH]2)n1 (stereo not drawn) | -3.12%
13 | COc1cccc(NC(=O)NCc2ccc(F)cc2)c1 | 43.7% (active)
14 | CCCCC[C@H]1CN(C2CCCCC2)C(=O)[C@@H]1CC(=O)NCc1ccc(OC)cc1 | -2.81%
15 | CCc1ccc(NC(=O)CN2C(=O)CSC2=O)cc1 | 53.9% (active)
16 | Cc1cccc(OC(=O)c2sc3ncn(C)c(=O)c3c2C)c1 | 67.1% (active)
17 | CC(C)n1c(O)c(N=Nc2ccccn2)c2ccccc21 | 11.1%
18 | CC(C)c1c(C(=O)N/N=C/c2ccc(-c3ccccc3)cc2)nnn1-c1nonc1N | -5.37%
19 | COCCN1C(=O)C(=O)/C(=C(/O)c2ccc(S(=O)(=O)N3CCOCC3)cc2)C1c1ccc(OC)c(OC)c1 (stereo not drawn) | -8.01%
20 | COc1ccc(S(=O)(=O)N2CCC(C(=O)NCCC(=O)NCc3cccc(OC)c3)CC2)cc1 | -13%
21 | O=C(c1ccc(F)cc1)n1cc(C(=S)N2CCOCC2)c2ccccc21 | -2.34%
22 | O=c1c(-c2ccc(Cl)cc2)[n+]([O-])c2ccccc2n1OCc1nc2ccccc2[nH]1 | 59.6% (active)
23 | COc1ccc(C)cc1NC(=O)CSc1nc(SC)ns1 | -10.7%
24 | Cc1ccc(NS(=O)(=O)c2c(C)[nH]c(C)c2C(=O)N2CCCCC2)c(C)c1 | -1.7%

Row | Compound | inhibition
25 | Cc1cc(=O)cc(C)n1-c1ccc(Cl)c(Cl)c1 | 14.3%
26 | O=C1Nc2ccccc2/C1=C/c1ccnc2ccccc12 | 19.4%
27 | O=C(CCS(=O)(=O)Cc1ccccc1)Nc1ccc2c(c1)OCCO2 | -14.4%
28 | CCn1nc(C)c(/C=N/NC(=O)Cc2ccc(Cl)cc2)c1C | 81.2% (active)
29 | O=C(CCn1c(SCC(=O)c2ccccc2)nc2ccccc2c1=O)NCc1ccc(F)cc1 | -27.4%
30 | CCN1C(=NCC(C)C)N[C@@H](CCc2ccccc2)[C@H](C(=O)NCC(C)C)[C@H]1C | -2.89% and 9.38%
31 | O=C(Nc1ccc(Br)cn1)c1ccc([N+](=O)[O-])o1 | 50.9% (active)
32 | CCc1ccc(OCC2c3cc(OC)c(OC)cc3CCN2C(C)=O)cc1 (stereo not drawn) | -3.8%
33 | CCOc1ccccc1NC(=O)C1CCCN(S(=O)(=O)c2ccccc2)C1 (stereo not drawn) | -4.05%
34 | O=C(Nn1cnc2ccccc2c1=O)c1ccccc1 | 58.6%
35 | CC(CC(=O)Nc1ccc(F)cc1F)S(=O)(=O)c1ccc2c(c1)NC(=O)CO2 (stereo not drawn) | -3.11%
36 | CCc1nnc(NC(=O)c2nc3nccc(C)n3n2)s1 | 2.51%
37 | COc1ccccc1S(=O)(=O)c1c(C)cc(C)[nH]c1=O | -2.84%
38 | Cc1ccnc(NC(=O)c2ccc(NC(=O)c3ccco3)cc2)c1 | 64.6% (active)
39 | CCCc1nn(C)c2c(=O)[nH]c(-c3cc(S(N)(=O)=O)ccc3OCC)nc12 | -4.47%
40 | COc1ccc(-c2cc(C(=O)N3CCN(c4ccc(F)cc4)CC3)no2)cc1 | 11.7%
41 | CCOc1ccccc1NS(=O)(=O)c1cc2c3c(c1)C(C)C(=O)N3CCC2 (stereo not drawn) | -4.9%
42 | CC(C)=C1SC(N2CCN(c3cccc(C)c3)CC2)=NC1=O | -21.2%
43 | CCOC(=O)c1c(-c2ccccc2)oc2cc(Br)c(O)c(C=O)c12 | 3%
44 | Cc1oc2cc3oc(=O)ccc3cc2c1C | 40.7% (active)
45 | C=CCNC(=S)N/N=C/c1ccc(OCc2ccccc2)cc1 | -15.4%
46 | CC1(C)Cc2ccccc2/C(=C/C(=O)c2ccccc2)N1 | -3.39%
47 | CC(=O)Nc1cccc(C(=O)Nc2nc(C)cs2)c1 | 42.6%
48 | CCC(=O)c1c[nH]c(C(=O)NCC2CCCO2)c1 (stereo not drawn) | -5.73%

Row | Compound | inhibition
49 | O=C(CSc1nc2ccccc2c(=O)[nH]1)Nc1nc(-c2ccc(Br)cc2)cs1 | -26.5%
50 | NC(=O)Cc1ccc2c(c1)[nH]c1ccccc12 | 11.9%
51 | COc1ccccc1OCCOc1ccc(/C=N/n2cnnc2)cc1 | -21.9%
52 | COc1ccc(OC)c(NC(=O)CSc2nc(-c3ccccc3)cc(=O)[nH]2)c1 | -4.35%
53 | N/C(=N\OC(=O)/C=C/c1ccccc1)c1ccc(Br)cc1 | 6.16%
54 | O=c1c(-c2cccc(Cl)c2)c[nH]n1-c1ccccc1 | 77.1% (active)
55 | CC(=O)N1CCOc2ccc(S(=O)(=O)N3CCN(c4cccc(C(F)(F)F)c4)CC3)cc21 | -3.75%
56 | CCC1S/C(=N/N=C/c2ccco2)NC1=O (stereo not drawn) | 22%
57 | Cc1ccc(OCCCCc2c(C)n[nH]c2C)cc1 | 25.2%
58 | COc1ccc(C2/C=C\CN(Cc3ccco3)C(C)C(=O)N2Cc2ccc(F)cc2)cc1 (stereo not drawn) | -2.61%
59 | CN(C(=O)CSc1nnc(-c2c[nH]c3ccccc23)o1)C1CCS(=O)(=O)C1 (stereo not drawn) | -1.73%
60 | COc1ccc(NC(=O)CN2C(=O)CSC2=O)cc1 | -1.96%
61 | Cc1cccc(C)c1NC(=O)N1CC(C)OC(C)C1 (stereo not drawn) | -12.3%
62 | CCOC(=O)C1CCN(S(=O)(=O)c2ccc3c(c2)N(C)C(=O)CC(=O)N3C)CC1 | -0.654%
63 | CCN1C(=NCc2ccc(OC)cc2)N[C@@H](CCc2ccccc2)[C@H](C(=O)NCc2ccc(OC)cc2)[C@H]1C | 2.67% and -2.62%
64 | Cc1cc(C)c(NC(=O)CSc2nc3ccncc3[nH]2)c(C)c1 | -6.43%
65 | Cc1ccc(NC(=O)c2cc3ccccc3o2)cc1 | 118% (active)
66 | CC(CN1CCOCC1)OC(=O)c1ccc(Cl)cc1Cl (stereo not drawn) | 38.1%
67 | O=C(Nc1ccn(Cc2ccccc2F)n1)c1ccc(COc2ccc(Cl)cc2Cl)o1 | 21.8%
68 | O=C(Nc1ccc2sc3ccccc3c(=O)c2c1)c1ccccc1Cl | 93.9% (active)
69 | COc1cc(/C=C(/NC(=O)c2ccccc2)C(=O)Nc2cccc(O)c2)c([N+](=O)[O-])cc1OC | -3.28%
70 | Cc1cccc(NC(=S)Nc2ccc(Cl)c(Cl)c2)c1 | 17%
71 | COc1ccc(-c2nnc3ccc(SCc4ccccc4)nn23)cc1 | 9.35%
72 | Cc1cccc(C(=O)Nc2nnc(S(=O)(=O)N3CCCCCC3)s2)c1 | 13.6%

Row | Compound | inhibition
73 | CC(=O)N1CCN(c2ccccc2NC(=S)NC(=O)c2cc3ccccc3o2)CC1 | -6.04%
74 | O=C(CSc1ccsc1[N+](=O)[O-])N1CCCCC1 | 6.79%
75 | Cc1ccc(S(=O)(=O)N/N=C(\c2ccccc2)C2CC2)cc1 | -3.31%
76 | CSc1ccccc1NC(=O)c1ccc2c(c1)CCN2S(C)(=O)=O | 38.2% (active)
77 | Cc1ccc(OCC(=O)Nc2ccc(-c3nc4ncccc4o3)cc2)cc1 | 2.45%
78 | Cc1cc(N2C(=O)C(O)=C(C(=O)c3ccc(C)o3)C2c2ccc(OCc3ccccc3)cc2)no1 (stereo not drawn) | -3.21%
79 | CC(C)=C(NC(=O)c1ccccc1)C(=O)N/N=C(\C)c1ccccc1O | -2.93%
80 | Cc1nn(-c2ccccc2)c(Cl)c1C(=O)Nc1ccccc1 | 108% (active)
81 | O=C(CSc1nnc(Nc2ccccc2)s1)Nc1cccnc1Cl | -14.8%
82 | Cc1cc(Cl)ccc1NC(=S)N1CCC(C(N)=O)(N2CCCCC2)CC1 | -10.1%
83 | COc1ccc(/C(N)=N/OC(=O)Oc2ccccc2)cc1 | -9.52%
84 | CCn1c(SCC(=O)Nc2ccc(Br)cc2)nc2sc3c(c2c1=O)CCN(C)C3 | 18.8%
85 | O=C(Cc1ccc(Cl)cc1)NCc1nc(-c2ccccc2)no1 | -5.48%
86 | Cc1cc(OC(=O)c2ccc(OC(C)C)cc2)c([N+](=O)[O-])c(=O)[nH]1 | 13%
87 | Cc1ccc(Cl)cc1NC(=O)COC(=O)CC(C)(C)C | -3.98%
88 | CC(C)(C)n1ncc2c(=O)n(Cc3ccc(Cl)cc3)cnc21 | 33.8%
89 | CC(C)CNC(=O)c1cc(-c2ccc(Br)cc2)on1 | 52.5% (active)
90 | Cc1cccc(NC(=O)c2cccc(C(F)(F)F)c2)c1 | 77.8% (active)
91 | Cc1ccc(COc2ccc(C(=O)NN)cc2)cc1 | 30.5%
92 | CC(C)NS(=O)(=O)c1ccc(NC(=O)c2cccnc2)cc1 | -10.5%
93 | CCCc1cc(=O)oc2cc(OCC(=O)Nc3ccc(CN4CCOCC4)cc3)c(Cl)cc12 | -1.59%
